The text below walks through data of PubChem BioAssay (NCATS).

Inconclusive results are not listed. Where a call stands in place of a potency, no number is given. The source made the active and inactive calls. The call rests on the fitted dose curve; in most records, active means well fitted curve in the direction sought with a large enough effect; inconclusive means small, poorly fitted or top-dose-only effect, or another doubt; inactive means no such curve, though single readings can be large; an effect the other way counts as inactive or inconclusive.
Potency means the concentration at half of the fitted maximal effect.

Chain of DNA polymerase III PolC-type (Bacillus subtilis (strain 168)) (P13267 whole entry, looked up): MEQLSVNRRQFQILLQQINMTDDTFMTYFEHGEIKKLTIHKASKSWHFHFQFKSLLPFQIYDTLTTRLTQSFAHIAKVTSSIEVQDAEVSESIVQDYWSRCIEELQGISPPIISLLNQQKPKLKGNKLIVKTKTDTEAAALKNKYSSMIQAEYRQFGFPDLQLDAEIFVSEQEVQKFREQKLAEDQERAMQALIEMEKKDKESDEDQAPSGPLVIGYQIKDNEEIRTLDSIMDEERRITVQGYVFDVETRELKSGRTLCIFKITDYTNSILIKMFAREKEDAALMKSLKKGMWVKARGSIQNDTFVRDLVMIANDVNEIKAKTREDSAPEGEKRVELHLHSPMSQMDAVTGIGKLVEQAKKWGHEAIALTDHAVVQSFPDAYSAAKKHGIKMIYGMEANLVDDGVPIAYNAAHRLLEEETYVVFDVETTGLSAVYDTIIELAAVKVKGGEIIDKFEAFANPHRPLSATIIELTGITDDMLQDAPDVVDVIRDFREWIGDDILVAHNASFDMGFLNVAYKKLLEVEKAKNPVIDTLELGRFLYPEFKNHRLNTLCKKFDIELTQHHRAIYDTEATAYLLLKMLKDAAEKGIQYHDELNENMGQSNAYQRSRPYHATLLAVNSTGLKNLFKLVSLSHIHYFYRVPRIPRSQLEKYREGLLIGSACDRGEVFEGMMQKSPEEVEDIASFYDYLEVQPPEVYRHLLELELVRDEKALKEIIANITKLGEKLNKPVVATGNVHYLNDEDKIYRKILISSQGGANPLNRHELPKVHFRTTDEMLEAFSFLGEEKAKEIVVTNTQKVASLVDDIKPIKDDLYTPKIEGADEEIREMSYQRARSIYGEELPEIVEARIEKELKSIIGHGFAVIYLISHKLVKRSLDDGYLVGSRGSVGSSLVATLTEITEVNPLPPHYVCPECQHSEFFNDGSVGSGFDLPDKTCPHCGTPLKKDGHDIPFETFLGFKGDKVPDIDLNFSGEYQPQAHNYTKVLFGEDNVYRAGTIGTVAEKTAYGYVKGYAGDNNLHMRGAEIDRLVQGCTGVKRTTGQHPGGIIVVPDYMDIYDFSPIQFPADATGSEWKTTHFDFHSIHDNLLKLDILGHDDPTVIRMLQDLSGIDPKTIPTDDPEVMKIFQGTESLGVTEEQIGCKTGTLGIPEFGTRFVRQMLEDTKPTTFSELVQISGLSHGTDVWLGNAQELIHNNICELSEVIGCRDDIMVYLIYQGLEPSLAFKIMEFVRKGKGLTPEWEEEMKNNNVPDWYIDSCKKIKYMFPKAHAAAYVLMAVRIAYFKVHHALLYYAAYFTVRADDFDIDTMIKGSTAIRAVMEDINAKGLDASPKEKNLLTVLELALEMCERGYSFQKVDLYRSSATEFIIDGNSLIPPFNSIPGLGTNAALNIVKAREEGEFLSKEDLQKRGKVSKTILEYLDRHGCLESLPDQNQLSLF
Chain of Ubiquitin carboxyl-terminal hydrolase 2 (Homo sapiens) (O75604 whole entry, looked up): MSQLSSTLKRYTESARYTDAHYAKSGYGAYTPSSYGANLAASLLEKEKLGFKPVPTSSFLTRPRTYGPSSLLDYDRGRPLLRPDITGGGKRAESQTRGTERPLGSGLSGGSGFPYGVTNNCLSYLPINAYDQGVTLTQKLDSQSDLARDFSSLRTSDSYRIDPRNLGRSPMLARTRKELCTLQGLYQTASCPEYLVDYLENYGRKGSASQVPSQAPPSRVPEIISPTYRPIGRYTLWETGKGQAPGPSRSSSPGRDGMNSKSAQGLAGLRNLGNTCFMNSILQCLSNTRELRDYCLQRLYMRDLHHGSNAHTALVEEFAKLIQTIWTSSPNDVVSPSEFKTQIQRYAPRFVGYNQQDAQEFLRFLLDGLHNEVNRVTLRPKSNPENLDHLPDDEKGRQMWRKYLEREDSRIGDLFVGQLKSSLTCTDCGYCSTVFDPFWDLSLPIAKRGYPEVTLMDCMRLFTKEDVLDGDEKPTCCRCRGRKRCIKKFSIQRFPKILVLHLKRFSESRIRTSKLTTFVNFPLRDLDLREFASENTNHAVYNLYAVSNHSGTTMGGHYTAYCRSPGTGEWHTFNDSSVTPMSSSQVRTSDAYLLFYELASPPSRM

Test system in one test: not listed separately
Kind of test: Validation screen for small molecules that induce DNA re-replication in MCF 10A normal breast cells (AID 463097). Further: nearly all actives have a fitted effect of over 60% in size. The conditions noted are these: MCF 10A cells, DNA re-replication phenotype imaging; series mostly up to 46.1 µM. The essentials: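 Readout: Hoechst nuclear fluorescence intensity, 405 ex / 500-530 em, by scanning plate imager; re-replication scored as increase in nuclei with elevated DNA content. Cells exposed to compound 48 hr, 37 C, 5% CO2 beforehand.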
In the case of `COc1cc(C(O)CO)ccc1OS(=O)(=O)O` (centres undefined), the Potency entry is “inactive”.

As for `Cc1ccc(O)c(N=Nc2ccccc2)n1`, the Potency entry was “inactive”.

Regarding `CC1(C)CCC=[N+]1[O-]`, the Potency result is “inactive”.

For the compound `Oc1cc2c(cc1O)CN(C(=S)NCCc1ccc(Cl)cc1)CCC2`, the Potency is 3.55 µM (active).

Turning to `O=c1[nH]c2cc(Cl)c(Cl)cc2[nH]c1=O`, the Potency result is “inactive”.

As for `NC(=O)C(=O)O`, the Potency entry is “inactive”.

Consider `CN1CCc2cc(NC(=O)Nc3cccnc3)ccc21`, for which the Potency entry was “inactive”.

Take `CCCCN1CCC(n2c(=O)[nH]c3ccccc32)CC1`: the Potency entry is “inactive”.

As to `CC1CN(S(=O)(=O)c2cccc3cnccc23)CCN1` (centres undefined), the Potency entry is “inactive”.

For `Oc1ccc(C2CNCc3sccc32)cc1O` (centres undefined), the Potency result was “inactive”.

Turning to `O=C(Nc1cccc(C(=O)Nc2ccc(S(=O)(=O)O)c3cc(S(=O)(=O)O)cc(S(=O)(=O)O)c23)c1)Nc1cccc(C(=O)Nc2ccc(S(=O)(=O)O)c3cc(S(=O)(=O)O)cc(S(=O)(=O)O)c23)c1`, the Potency result was “inactive”.

Turning to `COc1ccc(/C=C/C(=O)Nc2ccccc2C(=O)O)cc1OC`, the Potency result is “inactive”.

On to `O=C(O)CNC(=O)C(CS)Cc1ccccc1` (centres undefined), for which the Potency entry is “inactive”.

In the case of `CN(C)C(N)=NCCC[C@H](N)C(=O)O`, the Potency result is “inactive”.

On to `C=CC(N)CCC(=O)O` (centres undefined), for which the Potency result was “inactive”.

Take `NCCNC(=O)c1ncsc1-c1cccc(F)c1`: the Potency result is “inactive”.

`NCCCCC(=O)O`: the Potency entry is “inactive”.

`NCCCCCCCCCCN`: the Potency result is “inactive”.

The target in another test is Ubiquitin carboxyl-terminal hydrolase 2 (Homo sapiens) (UniProt O75604). Kind of test: qHTS Validation Assay for Inhibitors of Ubiquitin-specific Protease USP2a Using CHOP2 as the Reporter (AID 463106). The conditions noted are these: USP2a cleavage of CHOP2 reporter, enzymatic; series mostly up to 38.3 µM. The essentials:
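Inhibition is expressed relative to NEM as the full-inhibition control, with concentration-response curves classed by fit quality, magnitude and activity. Enzyme (USP2 core, 10nM) meets 25nM Ub-CHOP2 after compound preincubation; readings are taken at 60min.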
In general terms: Quantitative high-throughput screening tests each substance at several concentrations.
`COc1cccc(C(=O)NCCN2CCN(c3ccc(Cl)cc3)CC2)c1`: the Potency entry is “inactive”.

Consider `O=C(O)[C@@H]1C[C@@H](C(=O)O)N1`, for which the Potency result is “inactive”.

With `COc1cccc(OC)c1OCCNCC1COc2ccccc2O1` (centres undefined), the Potency result is “inactive”.

As for `CCCn1c(=O)c2[nH]c(-c3ccc(OCC(=O)NCCN)cc3)nc2n(CCC)c1=O`, the Potency result was “inactive”.

Regarding `O=c1[nH]c2cc([N+](=O)[O-])c([N+](=O)[O-])cc2[nH]c1=O`, the Potency entry is “inactive”.

`O=C1NC(O)=NC1(c1ccccc1)c1ccccc1`: the Potency result is “inactive”.

Regarding `c1ccc(-c2ccccn2)nc1`, the Potency entry was “inactive”.

Regarding `CC(=O)SCC[N+](C)(C)C`, the Potency result was “inactive”.

For `CC(C)NCC(O)COc1cccc2ccccc12` (centres undefined), the Potency result is “inactive”.

Take `O=C(O)/C=C/C(O)c1ccc(Cl)cc1` (centres undefined): the Potency entry was “inactive”.

For `O=C(O)[C@@H]1C[C@H](C(=O)O)N1`, the Potency entry was “inactive”.

As for `Cc1ccc(C(=O)O[C@H](C(=O)O)[C@@H](OC(=O)c2ccc(C)cc2)C(=O)O)cc1` (tested in a mixture with another compound), the Potency result is “inactive”.

For the compound `CN1C2CCC1CC(OC(=O)C(O)c1ccccc1)C2` (centres undefined), the Potency entry was “inactive”.

Turning to `C[N+](C)(CCCCCC[N+](C)(C)CCCN1C(=O)c2cccc3cccc(c23)C1=O)CCCN1C(=O)c2cccc3cccc(c23)C1=O`, the Potency entry was “inactive”.

As for `N[C@@H](CC(=O)O)C(=O)O`, the Potency result is “inactive”.

With `CC(C)NC[C@H](O)COc1cccc2[nH]ccc12`, the Potency result was “inactive”.

For `O=C(O)c1cc(=O)c2c(Cl)cc(Cl)cc2[nH]1`, the Potency entry was “inactive”.

Consider `COc1ccccc1CNCCCCCCNCCCCCCCCNCCCCCCNCc1ccccc1OC`, for which the Potency entry was “inactive”.

As for `O=C(O)CC1CCCc2ccccc2C1O` (centres undefined), the Potency entry is “inactive”.

Turning to `NC(N)=NC(=O)c1nc(Cl)c(N2CCCCCC2)nc1N`, the Potency entry is “inactive”.

Take `COc1cc(C(O)CO)ccc1OS(=O)(=O)O` (centres undefined): the Potency entry is “inactive”.

For the compound `Cc1ccc(O)c(N=Nc2ccccc2)n1`, the Potency entry is “inactive”.

As to `CC1(C)CCC=[N+]1[O-]`, the Potency result is “inactive”.

With `Oc1cc2c(cc1O)CN(C(=S)NCCc1ccc(Cl)cc1)CCC2`, the Potency entry was “inactive”.

With `O=c1[nH]c2cc(Cl)c(Cl)cc2[nH]c1=O`, the Potency entry is “inactive”.

Take `NC(=O)C(=O)O`: the Potency entry was “inactive”.

On to `CN1CCc2cc(NC(=O)Nc3cccnc3)ccc21`, for which the Potency result was “inactive”.

For the compound `CCCCN1CCC(n2c(=O)[nH]c3ccccc32)CC1`, the Potency entry is “inactive”.

In the case of `CC1CN(S(=O)(=O)c2cccc3cnccc23)CCN1` (centres undefined), the Potency result was “inactive”.

For the compound `Oc1ccc(C2CNCc3sccc32)cc1O` (centres undefined), the Potency result is “inactive”.

For `O=C(Nc1cccc(C(=O)Nc2ccc(S(=O)(=O)O)c3cc(S(=O)(=O)O)cc(S(=O)(=O)O)c23)c1)Nc1cccc(C(=O)Nc2ccc(S(=O)(=O)O)c3cc(S(=O)(=O)O)cc(S(=O)(=O)O)c23)c1`, the Potency is 8.26 µM (active).

For the compound `COc1ccc(/C=C/C(=O)Nc2ccccc2C(=O)O)cc1OC`, the Potency entry was “inactive”.

Regarding `O=C(O)CNC(=O)C(CS)Cc1ccccc1` (centres undefined), the Potency result was “inactive”.

On to `CN(C)C(N)=NCCC[C@H](N)C(=O)O`, for which the Potency result is “inactive”.

In the case of `C=CC(N)CCC(=O)O` (centres undefined), the Potency entry is “inactive”.

As to `NCCNC(=O)c1ncsc1-c1cccc(F)c1`, the Potency result is “inactive”.

As for `NCCCCC(=O)O`, the Potency result was “inactive”.

Regarding `NCCCCCCCCCCN`, the Potency result was “inactive”.

Another test has as its target DNA polymerase III PolC-type (Bacillus subtilis (strain 168)) (UniProt P13267). Kind of test: qHTS Validation Assay for the Inhibitors of DNA Replication in Gram-Positive Bacteria (AID 485295). Conditions: Gram-positive bacterial DNA replication assay; series mostly up to 57.1 µM. The essentials: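 Reconstituted B. subtilis holoenzyme (Pol III, beta clamp, SSB, primase) was preincubated with compound at room temperature, then given single-stranded circular M13Gori plus dNTPs and NTPs. EDTA-containing PicoGreen stopped the reaction, and dsDNA product was read by fluorescence.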
`COc1cccc(C(=O)NCCN2CCN(c3ccc(Cl)cc3)CC2)c1`: the Potency result was “inactive”.

Regarding `O=C(O)[C@@H]1C[C@@H](C(=O)O)N1`, the Potency result is “inactive”.

Regarding `COc1cccc(OC)c1OCCNCC1COc2ccccc2O1` (centres undefined), the Potency entry was “inactive”.

As to `CCCn1c(=O)c2[nH]c(-c3ccc(OCC(=O)NCCN)cc3)nc2n(CCC)c1=O`, the Potency entry is “inactive”.

For the compound `O=c1[nH]c2cc([N+](=O)[O-])c([N+](=O)[O-])cc2[nH]c1=O`, the Potency entry is “inactive”.

Turning to `O=C1NC(O)=NC1(c1ccccc1)c1ccccc1`, the Potency entry is “inactive”.

Turning to `c1ccc(-c2ccccn2)nc1`, the Potency entry was “inactive”.

For the compound `CC(=O)SCC[N+](C)(C)C`, the Potency entry was “inactive”.

For the compound `CC(C)NCC(O)COc1cccc2ccccc12` (centres undefined), the Potency entry is “inactive”.

As to `O=C(O)/C=C/C(O)c1ccc(Cl)cc1` (centres undefined), the Potency entry is “inactive”.

Take `O=C(O)[C@@H]1C[C@H](C(=O)O)N1`: the Potency entry is “inactive”.

With `Cc1ccc(C(=O)O[C@H](C(=O)O)[C@@H](OC(=O)c2ccc(C)cc2)C(=O)O)cc1` (tested in a mixture with another compound), the Potency result was “inactive”.

In the case of `CN1C2CCC1CC(OC(=O)C(O)c1ccccc1)C2` (centres undefined), the Potency entry is “inactive”.

For `C[N+](C)(CCCCCC[N+](C)(C)CCCN1C(=O)c2cccc3cccc(c23)C1=O)CCCN1C(=O)c2cccc3cccc(c23)C1=O`, the Potency was 10.6 µM (active).

Regarding `N[C@@H](CC(=O)O)C(=O)O`, the Potency entry is “inactive”.

`CC(C)NC[C@H](O)COc1cccc2[nH]ccc12`: the Potency entry was “inactive”.

As for `O=C(O)c1cc(=O)c2c(Cl)cc(Cl)cc2[nH]1`, the Potency result was “inactive”.

Consider `COc1ccccc1CNCCCCCCNCCCCCCCCNCCCCCCNCc1ccccc1OC`, for which the Potency entry is “inactive”.

For `O=C(O)CC1CCCc2ccccc2C1O` (centres undefined), the Potency entry was “inactive”.

For the compound `NC(N)=NC(=O)c1nc(Cl)c(N2CCCCCC2)nc1N`, the Potency entry is “inactive”.

As for `COc1cc(C(O)CO)ccc1OS(=O)(=O)O` (centres undefined), the Potency result was “inactive”.

For the compound `Cc1ccc(O)c(N=Nc2ccccc2)n1`, the Potency entry was “inactive”.

`CC1(C)CCC=[N+]1[O-]`: the Potency result was “inactive”.

Regarding `Oc1cc2c(cc1O)CN(C(=S)NCCc1ccc(Cl)cc1)CCC2`, the Potency entry was “inactive”.

With `O=c1[nH]c2cc(Cl)c(Cl)cc2[nH]c1=O`, the Potency entry is “inactive”.

Turning to `NC(=O)C(=O)O`, the Potency entry was “inactive”.

Consider `CN1CCc2cc(NC(=O)Nc3cccnc3)ccc21`, for which the Potency result is “inactive”.

With `CCCCN1CCC(n2c(=O)[nH]c3ccccc32)CC1`, the Potency entry was “inactive”.

Turning to `CC1CN(S(=O)(=O)c2cccc3cnccc23)CCN1` (centres undefined), the Potency entry is “inactive”.

For `Oc1ccc(C2CNCc3sccc32)cc1O` (centres undefined), the Potency entry was “inactive”.

Take `O=C(Nc1cccc(C(=O)Nc2ccc(S(=O)(=O)O)c3cc(S(=O)(=O)O)cc(S(=O)(=O)O)c23)c1)Nc1cccc(C(=O)Nc2ccc(S(=O)(=O)O)c3cc(S(=O)(=O)O)cc(S(=O)(=O)O)c23)c1`: the Potency was 11.9 µM (active).

On to `COc1ccc(/C=C/C(=O)Nc2ccccc2C(=O)O)cc1OC`, for which the Potency result is “inactive”.

Consider `O=C(O)CNC(=O)C(CS)Cc1ccccc1` (centres undefined), for which the Potency entry was “inactive”.

As for `CN(C)C(N)=NCCC[C@H](N)C(=O)O`, the Potency result was “inactive”.

As for `C=CC(N)CCC(=O)O` (centres undefined), the Potency result was “inactive”.

With `NCCNC(=O)c1ncsc1-c1cccc(F)c1`, the Potency result is “inactive”.

With `NCCCCC(=O)O`, the Potency result is “inactive”.

As to `NCCCCCCCCCCN`, the Potency result was “inactive”.
